Measurements from PubChem BioAssay (NCI).
Several values for one entry are separate records, joined by “and”; a condition that tells them apart may be missing. Equal entries are not always repeated. The panel holds about 79,000 compounds, 15% with a hit somewhere; the sample as a whole holds those more often. No stated cut-off is given here; in the data, active means growth inhibition above about 70%; inactive means the rest.

Assays:
[1] = NCI Yeast Anticancer Drug Screen. Data for the rad50 strain (AID 155);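 further: 0% = growth of vehicle-only cultures of the same strain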; details: S. cerevisiae rad50 strain growth inhibition; at 50.0 µM; active compounds read high
Summary of the method: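 Relative growth inhibition (compound vs vehicle) was measured in yeast with a defined repair-gene alteration.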

[2] = NCI Yeast Anticancer Drug Screen. Data for the mec2-1 strain (AID 157); details: S. cerevisiae mec2-1 strain, at 50.0 µM, active compounds read high
Summary of the method: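 Mutant yeast (mec2-1) grown with compound; growth inhibition relative to vehicle control reported.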

[3] = NCI Yeast Anticancer Drug Screen. Data for the sgs1 mgt1 strain (AID 161);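 further: 0% = growth of cultures given vehicle only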; details: S. cerevisiae sgs1 mgt1 strain, at 50.0 µM, active compounds read high
Summary of the method: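 This yeast growth screen uses a strain with defined DNA-repair lesions; compound-treated growth is compared with vehicle-treated growth.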

[4] = NCI Yeast Anticancer Drug Screen. Data for the cln2 rad14 strain (AID 165);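 further: 0% = growth equal to vehicle treated cultures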; details: S. cerevisiae cln2 rad14 strain, at 50.0 µM, active compounds read high
Summary of the method: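 Readout is yeast growth inhibition versus vehicle-treated controls, using a strain with cln2 and rad14 alterations exposed to compound.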

[5] = NCI Yeast Anticancer Drug Screen. Data for the bub3 strain (AID 167); details: S. cerevisiae bub3 mutant strain, at 50.0 µM, active compounds read high
Summary of the method: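 Screening used yeast with an engineered genetic alteration affecting cell cycle control. Compound-exposed cultures were compared with vehicle cultures, and reduced growth was taken as inhibition.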

[6] = NCI Yeast Anticancer Drug Screen. Data for the mlh1 rad18 strain (AID 175); details: S. cerevisiae mlh1 rad18 strain growth inhibition; at 50.0 µM; active compounds read high
Summary of the method: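 Genetically defined yeast (DNA repair-deficient) exposed to compounds; growth inhibition determined relative to vehicle.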

Measured: growth inhibition

CC(C)CC1N=C(N(C)N=O)OP1(=O)NNc1ncccn1 (stereo not given)
inactive: [1] -5.5% | [2] -14.9% | [3] -15.4% | [4] 6.65% | [5] 13.8% | [6] 13.9%

CC(C)(C[N+](=O)[O-])C[N+](=O)[O-]
inactive: [1] -1.45% | [2] -34.1% | [3] 15.6% | [4] -19.1% | [5] -1.7% | [6] 10.9%

CC1(C)Cc2cccc(C=C(C#N)C#N)c2O1
inactive: [1] 6.9% | [2] 20.6% | [3] 3.25% | [4] -63.5% | [5] -6.85% | [6] -3.25%

CC1C(c2ccccc2)OCCN1C (stereo not given)
inactive: [1] -26.4% | [2] -12.9% | [3] -23.7% | [4] -7.5% | [5] -16.4% | [6] -32.2%

CC(=O)Nc1nc(CCl)cs1
inactive: [1] 11.8% | [2] -1.1% | [3] 13.6% | [4] 5.55% | [5] 27.3% | [6] 9.6%

CC1CCC(OC(=O)CCl)CC1 (stereo not given)
inactive: [1] 18.1% | [2] 19.4% | [3] 13.3% | [4] 7.45% | [5] 8.95% | [6] -8.75%

CCCN(CCC)C(=O)CCl
inactive: [1] -4.55% | [2] 5.2% | [3] 5.85% | [4] 3.3% | [5] -4.55% | [6] 9.4%

Cc1ccc(OP(=O)(Oc2ccc(C)c(C)c2)Oc2ccc(C)c(C)c2)cc1C
inactive: [1] -3.7% | [2] -8.55% | [3] -9.15% | [4] -8.95% | [5] 5.2% | [6] -17%

CC([NH-])C[NH-].CC([NH-])C[NH-].[Co].[NH2-].[NH2-] (stereo not given)
inactive: [1] -10% | [2] -6.5% | [3] 6.15% | [4] -41.2% | [5] 35.2% | [6] 18.4%

O=[N+]([O-])NC1=NCCN1CCO
inactive: [1] -8.85% | [2] -3.95% | [3] -2.15% | [4] -16.6% | [5] -26.1% | [6] -18.9%

O=C(OCCOc1ccccc1)C(Cl)(Cl)Cl
inactive: [1] -6.05% | [2] -7.1% | [3] 10.6% | [4] -8.8% | [5] 12.3% | [6] 3.25%

CCOC(=O)C(Cc1ccc(N(CCCl)CCCl)cc1)NC(=O)C(N)CO (stereo not given)
inactive: [1] -4.05% | [2] 17.6% | [3] 4.75% | [4] -1.3% | [5] 12.3% | [6] 7.5%

BrCCCCCCBr
inactive: [1] -5.65% | [2] 5.8% | [3] 3.25% | [4] -29.3% | [5] 5.6% | [6] 5.4%

CCOP(=O)(OCC)/C(C#N)=C/c1cc(O)ccc1O
inactive: [1] -34.2% | [2] -35.1% | [3] -51.9% | [4] -10.2% | [5] -47.9% | [6] -45.8%

CN1CCCC(OC(=O)C(c2ccccc2)C2(O)CCCC2)C1 (stereo not given)
inactive: [1] 30.6% | [2] -9.55% | [3] 27.1% | [4] -27.9% | [5] -1.85% | [6] 16.8%

COC(=O)CNP(=O)(NCC(=O)OC)N(CCCl)CCCl
inactive: [1] -8.2% | [2] -14.8% | [3] -18.6% | [4] 5.2% | [5] -1.65% | [6] 5.7%

O=C1C2C(C(=O)N1c1ccc(O)cc1)C1(Cl)C(Cl)=C(Cl)C2(Cl)C1(Cl)Cl (stereo not given)
inactive: [1] -0.45% | [2] -11.8% | [3] 1.9% | [4] -0.1% | [5] -19.6% | [6] 1%

CC(O)CCC(=O)c1ccoc1 (stereo not given)
inactive: [1] 6.4% | [2] 10.7% | [3] 1.45% | [4] 8.15% | [5] 14.3% | [6] -71.7%

C=C(C)CC1(CC)C(=O)NC(=S)NC1=O
inactive: [1] -11.8% and -1.6% | [2] -21.6% and -1.3% | [3] 0.35% | [4] 6% | [5] -5.6% | [6] -13.4% and 12.1%

CCN(CCCl)c1cc(C(N)=O)c([N+](=O)[O-])cc1[N+](=O)[O-]
inactive: [1] -1.25% | [2] -8.7% | [3] 9% | [4] 3.8% | [5] 5.25% | [6] -19.6%
